Records with an inconclusive call do not appear. Active and inactive are the calls of the source. The calls were made as follows: active = hit-call score of the fitted dose curve at least 0.9, where 1 is the maximum; inconclusive = response in the unintended direction; inactive = score below 0.9.

rat Opioid Receptor, Non-selective Binding, Oprm1 (gene 25601), sequence (P33535 whole entry, looked up): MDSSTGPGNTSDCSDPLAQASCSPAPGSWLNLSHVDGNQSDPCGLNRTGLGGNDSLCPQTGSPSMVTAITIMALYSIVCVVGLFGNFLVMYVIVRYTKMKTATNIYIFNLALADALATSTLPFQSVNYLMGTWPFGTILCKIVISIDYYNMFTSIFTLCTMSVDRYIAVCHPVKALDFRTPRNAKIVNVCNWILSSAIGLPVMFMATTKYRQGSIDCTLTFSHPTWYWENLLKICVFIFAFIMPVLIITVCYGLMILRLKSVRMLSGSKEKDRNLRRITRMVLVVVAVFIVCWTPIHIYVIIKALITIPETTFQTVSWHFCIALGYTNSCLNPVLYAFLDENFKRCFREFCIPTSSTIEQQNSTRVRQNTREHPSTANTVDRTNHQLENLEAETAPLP
rat Neonicotinoid receptor (NNR), Chrna7 (gene 25302), sequence (Q05941 whole entry, looked up): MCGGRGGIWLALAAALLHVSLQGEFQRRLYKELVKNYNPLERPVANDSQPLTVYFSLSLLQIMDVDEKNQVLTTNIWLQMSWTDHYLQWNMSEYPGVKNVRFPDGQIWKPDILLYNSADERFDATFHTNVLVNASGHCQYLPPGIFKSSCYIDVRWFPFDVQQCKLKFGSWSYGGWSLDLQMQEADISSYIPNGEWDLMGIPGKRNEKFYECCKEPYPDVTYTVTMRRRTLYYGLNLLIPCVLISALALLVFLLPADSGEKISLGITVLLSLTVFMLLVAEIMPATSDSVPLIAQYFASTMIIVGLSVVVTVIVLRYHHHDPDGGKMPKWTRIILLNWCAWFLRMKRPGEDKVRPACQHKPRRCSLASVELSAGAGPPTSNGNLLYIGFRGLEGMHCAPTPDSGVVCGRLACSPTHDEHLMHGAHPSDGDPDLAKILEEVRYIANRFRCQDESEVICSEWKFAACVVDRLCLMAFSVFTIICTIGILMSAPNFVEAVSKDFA
rat Neurokinin-1 Receptor (NK1), Tacr1 (gene 24807), sequence (P14600 whole entry, looked up): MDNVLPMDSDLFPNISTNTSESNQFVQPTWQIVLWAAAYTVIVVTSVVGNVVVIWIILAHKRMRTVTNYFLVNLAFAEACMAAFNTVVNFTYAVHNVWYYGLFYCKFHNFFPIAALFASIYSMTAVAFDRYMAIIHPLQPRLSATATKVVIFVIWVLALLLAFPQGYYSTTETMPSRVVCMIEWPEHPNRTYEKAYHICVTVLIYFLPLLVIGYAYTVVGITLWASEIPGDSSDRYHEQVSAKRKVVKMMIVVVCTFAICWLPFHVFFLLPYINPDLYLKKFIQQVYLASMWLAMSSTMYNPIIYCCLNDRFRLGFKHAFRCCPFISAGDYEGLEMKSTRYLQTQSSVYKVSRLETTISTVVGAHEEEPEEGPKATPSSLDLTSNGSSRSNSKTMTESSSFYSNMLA
rat Somatostatin Receptor (SST), Sstr1 (gene 25033), sequence (P28646 whole entry, looked up): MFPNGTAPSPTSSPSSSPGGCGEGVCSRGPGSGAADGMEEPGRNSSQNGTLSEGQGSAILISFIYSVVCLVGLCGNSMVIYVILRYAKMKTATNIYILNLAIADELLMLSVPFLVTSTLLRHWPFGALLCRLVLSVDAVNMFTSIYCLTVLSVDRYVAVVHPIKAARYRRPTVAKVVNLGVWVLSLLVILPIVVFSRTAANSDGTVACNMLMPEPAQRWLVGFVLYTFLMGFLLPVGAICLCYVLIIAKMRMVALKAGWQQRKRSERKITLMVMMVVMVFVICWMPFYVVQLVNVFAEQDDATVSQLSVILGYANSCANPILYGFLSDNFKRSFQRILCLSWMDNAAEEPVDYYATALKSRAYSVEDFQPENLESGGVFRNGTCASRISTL
human Neonicotinoid receptor (NNR), CHRNA2 (gene 1135), sequence (Q15822 whole entry, looked up): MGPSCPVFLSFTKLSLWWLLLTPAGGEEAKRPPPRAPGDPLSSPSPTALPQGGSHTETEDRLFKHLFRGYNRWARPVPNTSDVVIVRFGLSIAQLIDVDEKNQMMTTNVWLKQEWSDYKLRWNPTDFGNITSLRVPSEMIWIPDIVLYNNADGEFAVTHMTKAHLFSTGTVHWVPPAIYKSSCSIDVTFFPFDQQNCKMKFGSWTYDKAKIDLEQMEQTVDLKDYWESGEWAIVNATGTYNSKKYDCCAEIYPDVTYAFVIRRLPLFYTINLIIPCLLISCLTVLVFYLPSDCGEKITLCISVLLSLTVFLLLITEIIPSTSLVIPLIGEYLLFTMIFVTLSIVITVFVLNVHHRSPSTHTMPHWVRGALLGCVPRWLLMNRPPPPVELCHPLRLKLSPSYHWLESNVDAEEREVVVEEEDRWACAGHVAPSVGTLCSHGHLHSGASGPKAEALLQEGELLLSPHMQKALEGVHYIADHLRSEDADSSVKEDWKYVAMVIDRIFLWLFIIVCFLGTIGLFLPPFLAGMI

The target of one assay is rat Neurokinin-1 Receptor (NK1), Tacr1 (gene 24807) (UniProt P14600). The assay is described as follows: NVS_GPCR_rNK1: NovaScreen (NVS) G Protein-Coupled Receptor Assay for rat Neurokinin-1 Receptor (NK1) (AID 2283309). The procedure, abridged:
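Competitive radioligand binding to NK1 in rat submaxillary membranes, 1 h incubation, filtration and scintillation read-out. Compounds first screened at 25 uM in duplicate, then concentration-response for actives; signal loss relative to DMSO.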
Consider `Cn1c(-c2ccccc2)cc(-c2ccccc2)[n+]1C`, for which the compound was called inactive. On the same count and under the same terms, the same measure for `CCNP(=S)(OC)O/C(C)=C/C(=O)OC(C)C` (configuration not stated): “inactive”; for `Cc1cc(C)nc(Nc2ccccc2)n1`: “inactive”.

A further assay deals with rat Opioid Receptor, Non-selective Sodium (Na+) Binding, Oprm1 (gene 25601) (UniProt P33535). The assay is described as follows: NVS_GPCR_rOpiate_NonSelectiveNa: NovaScreen (NVS) G Protein-Coupled Receptor Assay for rat Opioid Receptor, Non-selective Sodium (Na+) Binding (AID 2283311). The procedure: NVS_GPCR_rOpiate_NonSelectiveNa is a biochemical, single-readout assay that uses extracted gene-proteins from Rat forebrain membranes in a tissue-based cell-free assay. Measurements were taken 1.5 hours after chemical dosing in a 48-well plate.NVS_GPCR_rOpiate_NonSelectiveNa is one of one assay component(s) measured or calculated from the NVS_GPCR_rOpiate_NonSelectiveNa assay. It is designed to make measurements of radioligand binding, a form of binding reporter, as detected with scintillation counting signals by Filter-based radiodetection technology.Data from the assay component NVS_GPCR_rOpiate_NonSelectiveNa was analyzed into 1 assay endpoint. This assay endpoint, NVS_GPCR_rOpiate_NonSelectiveNa, was analyzed in the positive analysis fitting direction relative to DMSO as the negative control and baseline of activity. Using a type of binding reporter, loss-of-signal activity can be used to understand changes in the binding as they relate to the gene Oprm1. Furthermore, this assay endpoint can be referred to as a primary readout, because the performed assay has only produced 1 assay endpoint. To generalize the intended target to other relatable targets, this assay endpoint is annotated to the gpcr intended target family, where the subfamily is rhodopsin-like receptor.
rat Opioid Receptor, Non-selective Sodium (Na+) Binding, Oprm1 (gene 25601), sequence (P33535 whole entry, looked up): as the sequence (P33535 whole entry, looked up) above
(§1) Binding assays used specific radioligands (tritiated, iodinated) with non-radioactive competitive displacement ligands in agonist or antagonist protocols (as indicated) and various reference compounds and inhibitors to titrate specific binding to receptors and transporters. Most enzyme assays (CYPs, kinases, phosphatases, proteases, HDACs) used recombinant protein and specific substrates (fluorescence mostly, some colorimetric and radioactive) and inhibitors, followed by a biochemical separation of substrate and product. All assays for the biochemical HTS were initially run in duplicate at a single concentration (10 uM for CYP450 assays and 25 uM for all others). Assay-chemical combinations meeting a pre-defined threshold (e.g., 30% inhibition and other criteria defined below) were then run in singleton concentration-response format with maximum concentration of 20 uM for CYPs and 50 uM for all others. Each assay was run with positive and negative controls, and concurrent controls on every plate. The follow-up (secondary) screen tested active chemical-pairs in concentration series, as well as a few additional assays not tested in the primary screen, some selected negative inactives, and several cases re-run in the concentration series for confirmatory purposes.
Consider `O=C1C2CC=CCC2C(=O)N1SC(Cl)(Cl)Cl` (configuration not stated), for which the outcome was inactive. `CCOP(=O)(OCC)Oc1nc(Cl)c(Cl)cc1Cl`: the AC50 is 25 µM (active).

With `CCCN(CC)CC1COC2(CCC(C(C)(C)C)CC2)O1` (configuration not stated), the AC50 is 13.8 µM (active). Consider `COCC(C)N(C(=O)CCl)c1c(C)csc1C` (configuration not stated), for which the AC50 was 16 µM (active).

In a further assay the target is human Neonicotinoid receptor (NNR), CHRNA2 (gene 1135) (UniProt Q15822). Briefly: NVS_LGIC_hNNR_NBungSens: NovaScreen (NVS) Ligand-Gated Ion Channel Assay for human Neonicotinoid receptor (NNR) (AID 2283313). The procedure:
NVS_LGIC_hNNR_NBungSens is a biochemical, single-readout assay that uses extracted gene-proteins from Human neuroblastoma membrane cells in a tissue-based cell-free assay. Measurements were taken 2 hours after chemical dosing in a 48-well plate.NVS_LGIC_hNNR_NBungSens is one of one assay component(s) measured or calculated from the NVS_LGIC_hNNR_NBungSens assay. It is designed to make measurements of radioligand binding, a form of binding reporter, as detected with scintillation counting signals by Filter-based radiodetection technology.Data from the assay component NVS_LGIC_hNNR_NBungSens was analyzed into 1 assay endpoint. This assay endpoint, NVS_LGIC_hNNR_NBungSens, was analyzed in the positive analysis fitting direction relative to DMSO as the negative control and baseline of activity. Using a type of binding reporter, loss-of-signal activity can be used to understand changes in the binding as they relate to the gene CHRNA2. Furthermore, this assay endpoint can be referred to as a primary readout, because the performed assay has only produced 1 assay endpoint. To generalize the intended target to other relatable targets, this assay endpoint is annotated to the ion channel intended target family, where the subfamily is ligand-gated ion channel.
as §1
In the case of `CN/C(=N\[N+](=O)[O-])NCc1cnc(Cl)s1`, the AC50 is 10.1 µM (active). As to `CC1(C)C(C=C(Cl)Cl)C1C(=O)OC(C#N)c1cccc(Oc2ccccc2)c1` (configuration not stated), the AC50 is 25 µM (active). Consider `Cc1ccc(N=CN(C)C=Nc2ccc(C)cc2C)c(C)c1`, for which the outcome was inactive.

For the compound `N#CN=C1SCCN1Cc1ccc(Cl)nc1`, the AC50 is 4.45 µM (active).

The target of another assay is rat Somatostatin Receptor (SST), Sstr1 (gene 25033) (UniProt P28646). Briefly: NVS_GPCR_rSST: NovaScreen (NVS) G Protein-Coupled Receptor Assay for rat Somatostatin Receptor (SST) (AID 2283314). The procedure, abridged:
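Single-concentration duplicate screen (25 uM), then concentration-response up to 50 uM for chemicals passing a threshold such as 30% inhibition. Membranes came from rat forebrain. Binding was measured 1 h post-dose by filter radiodetection and scintillation, relative to DMSO.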
Turning to `O=C1C2CC=CCC2C(=O)N1SC(Cl)(Cl)Cl` (configuration not stated), the AC50 is 5.93 µM (active). Same read-out and setting: then `CCOP(=O)(OCC)Oc1nc(Cl)c(Cl)cc1Cl`, with 6.64 µM (active); and `CCOC(=O)C(C)OC(=O)c1cc(Oc2ccc(C(F)(F)F)cc2Cl)ccc1[N+](=O)[O-]` (configuration not stated), with 41.1 µM (active).

In a further assay the target is rat Neonicotinoid receptor (NNR), Chrna7 (gene 25302) (UniProt Q05941). Briefly: NVS_LGIC_rNNR_BungSens: NovaScreen (NVS) Ligand-Gated Ion Channel Assay for rat Neonicotinoid receptor (NNR) (AID 2283315). The procedure, abridged:
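Rat cortical membrane preparation incubated 2.5 h with tritiated or iodinated radioligand and test chemical. Bound radioactivity was filtered and counted by scintillation, and displacement was analysed against DMSO.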
As to `CN/C(=N\[N+](=O)[O-])NCc1cnc(Cl)s1`, the AC50 was 25 µM (active). Same read-out and setting: the same measure for `N#CN=C1SCCN1Cc1ccc(Cl)nc1`: 5.39 µM (active). Take `COC(=O)N(C(=O)N1CO[C@@]2(C(=O)OC)Cc3cc(Cl)ccc3C2=N1)c1ccc(OC(F)(F)F)cc1`: the result was inactive.

For the next assay, the target named is rat Opioid Receptor, Non-selective Binding, Oprm1 (gene 25601) (UniProt P33535). Briefly: NVS_GPCR_rOpiate_NonSelective: NovaScreen (NVS) G Protein-Coupled Receptor Assay for rat Opioid Receptor, Non-selective Binding (AID 2283318). The procedure, abridged:
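Filter-based radioligand displacement using rat forebrain membrane preparations, measured 1.5 h post-dosing. Single-concentration duplicate screen at 25 uM, follow-up in concentration series; activity taken as signal loss relative to DMSO.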
With `CCCC(=NOCC)C1=C(O)CC(CC(C)SCC)CC1=O` (configuration not stated), the call was inactive. For `CCOP(=O)(OCC)Oc1nc(Cl)c(Cl)cc1Cl`, the AC50 is 11.1 µM (active). Turning to `CCN(CC)C(=O)C(C)Oc1cccc2ccccc12` (configuration not stated), the outcome was inactive.

For the compound `CCOc1cc(C(C)(C)C)ccc1C1COC(c2c(F)cccc2F)=N1` (configuration not stated), the result was inactive. The same measure, in the same setting: then `CCCN(CC)CC1COC2(CCC(C(C)(C)C)CC2)O1` (configuration not stated), with “inactive”. In the case of `COCC(C)N(C(=O)CCl)c1c(C)csc1C` (configuration not stated), the result was inactive.

A further assay has as its system NCBI gene 24521. Briefly: NVS_IC_rKATPCh: NovaScreen (NVS) Ion Channel Assay for rat Potassium Channel, ATP-Sensitive (KATPCh) (AID 2283319). In short, it runs like this:
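Primary duplicate screen at 25 uM, then singleton concentration series to 50 uM maximum, in a rat cortex membrane radioligand displacement assay. Binding measured by filtration and scintillation 2 h post-dose; DMSO baseline.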
As for `CC(C)N1C(=O)c2ccccc2NS1(=O)=O`, the call was inactive. Still for that read-out and setting: the same measure for `CCOc1cc(C(C)(C)C)ccc1C1COC(c2c(F)cccc2F)=N1` (configuration not stated): “inactive”.

With `COP(=O)(OC)O/C(C)=C/C(=O)N(C)C`, the result was inactive. Still for that read-out and setting: the same measure for `COP(=S)(OC)SCn1nnc2ccccc2c1=O`: “inactive”.

Broadly, the AC50 is the concentration giving half of the maximal activity seen.

Source of the values: PubChem BioAssay (EPA / NIEHS).
